# Screening data from PubChem.
# KCNQ2 block: rat KCNQ2 potassium channel inhibitors, primary screen, cell-based, CHO-K1, FluxOR thallium flux, B-score | Potassium voltage-gated channel subfamily KQT member 2 (Rattus norvegicus), O88943 | 20 min; active compounds read low | B-score at 10 µM | 310,000 compounds, 1.1% hits | AID 2156, 2009;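 active = fluorescence ratio B-score at most minus 3 library SDs, with starting brightness B-score within 2 library SDs, cut at about -5.5 in these data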
# Target sequence (O88943 whole entry, looked up): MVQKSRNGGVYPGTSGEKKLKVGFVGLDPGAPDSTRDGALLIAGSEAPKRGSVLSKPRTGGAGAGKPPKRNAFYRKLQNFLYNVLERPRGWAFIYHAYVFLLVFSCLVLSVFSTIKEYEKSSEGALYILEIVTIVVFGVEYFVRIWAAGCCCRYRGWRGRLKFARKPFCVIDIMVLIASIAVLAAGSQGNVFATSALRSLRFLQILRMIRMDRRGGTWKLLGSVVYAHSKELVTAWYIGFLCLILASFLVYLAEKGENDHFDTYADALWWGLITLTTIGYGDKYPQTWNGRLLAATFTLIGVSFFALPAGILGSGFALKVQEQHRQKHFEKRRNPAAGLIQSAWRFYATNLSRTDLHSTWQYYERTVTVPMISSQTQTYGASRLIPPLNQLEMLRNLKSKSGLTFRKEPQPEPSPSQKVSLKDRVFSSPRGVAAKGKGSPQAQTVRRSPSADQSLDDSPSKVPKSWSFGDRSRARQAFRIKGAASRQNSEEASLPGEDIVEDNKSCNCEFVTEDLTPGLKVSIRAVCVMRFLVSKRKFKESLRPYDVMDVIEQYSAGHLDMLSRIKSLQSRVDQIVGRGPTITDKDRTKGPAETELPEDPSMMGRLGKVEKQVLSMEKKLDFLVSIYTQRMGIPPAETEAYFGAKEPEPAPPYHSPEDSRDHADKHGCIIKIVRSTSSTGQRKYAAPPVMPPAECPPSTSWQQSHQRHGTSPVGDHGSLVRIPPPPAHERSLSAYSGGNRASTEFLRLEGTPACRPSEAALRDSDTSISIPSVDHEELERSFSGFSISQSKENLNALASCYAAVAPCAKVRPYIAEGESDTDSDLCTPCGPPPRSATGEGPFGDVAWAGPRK
# KCNQ2 enhance: potentiators of rat KCNQ2 potassium channel; Potassium voltage-gated channel subfamily KQT member 2 (Rattus norvegicus), O88943; CHO-K1 KCNQ2, FluxOR thallium flux fluorescence; active compounds read high; B-score at 10 µM; 310,000 compounds, 0.54% hits; AID 2239, 2010;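 active = fluorescence ratio B-score at least 3 SD of library B-scores, with initial fluorescence B-score within 3 of them, cut at about 5.3 in these data; same plate scores as AID 2156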;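 also: B-score of peak minus minimum over baseline fluorescence ratio after K+ and Tl+ stimulus; positive B-score means potentiation of KCNQ2 with more thallium influx and brighter signal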
# Kir21 confirm: mouse Kir2.1 channel blockers, retest, confirmation, cell-based, FluxOR thallium flux, duplicate; shares compounds with KCNQ2 enhance; Kir2.1-expressing cells, FluxOR thallium flux fluorescence; active compounds read low; Tl flux remaining, % of negative control (active compounds read low), % at 10 µM; 2,300 compounds, 41% hits; AID 2032, 2009;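 active = Primary-screen hit whose thallium flux fell at least 3 control SD below untreated wells in both duplicates, with normal baseline fluorescence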
# HEK293 Tl flux: alters thallium flux in parental HEK293 cells, Kir2.1 counter-screen. 2,300 compounds, 19% hits. FluxOR signal as % of negative control (100 = no effect), % at 10 µM. shares compounds with KCNQ2 enhance. FluxOR thallium flux fluorescence; 0% = unstimulated blank wells. AID 2105;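 active = dye signal at least 3 control SD above or below untreated wells in both duplicates, raw fluorescence within 3, either direction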;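 also: percent is based on the flux ratio of peak minus minimum fluorescence over baseline F0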
# CHO-K1 ctr: nonspecific thallium flux increase in parental CHO-K1, confirmation, counter-screen for KCNQ2 potentiator project, cell-based, FluxOR thallium flux, duplicate. 1,200 compounds, 43% hits. activity increase over 3SD of controls, % at 10 µM. shares compounds with KCNQ2 enhance. parental CHO-K1 cells, FluxOR thallium flux fluorescence; zero = vehicle mean+3SD, 100% = vehicle-minus-blank window;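 active = signal rise of at least 3 SD above the untreated control mean, in both duplicate wells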;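 also: counter screen of KCNQ2 potentiator hits so any rise reflects channel-independent effects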
# KCNQ1 sel pot: human KCNQ1 channel potentiation off-target, confirmation, selectivity assay for KCNQ2 potentiator project, cell-based, CHO, FluxOR thallium flux. 1,200 compounds, 28% hits. AID 2283, 2010. shares compounds with KCNQ2 enhance. CHO KCNQ1 stable, FluxOR thallium flux fluorescence; beyond 3SD, as % of vehicle-control signal. activation over 3SD threshold, % at 10 µM;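 active = fluorescence ratio rise of at least 3 SD of vehicle wells above their mean, in both replicate wells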
# KCNQ2 pot conf: rat KCNQ2 channel potentiators, confirmation, cell-based, CHO, FluxOR thallium flux, duplicate; shares compounds with KCNQ2 enhance; CHO-KCNQ2 cells, FluxOR thallium flux fluorescence; potentiation, less the hit threshold, % at 10 µM; 1,200 compounds, 68% hits; AID 2287, 2010;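 active = fluorescence ratio rising 3 SD or more over the vehicle control mean in both replicates, plus primary screen hit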;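 also: peak minus minimum thallium fluorescence divided by baseline after K/Tl stimulus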
# Kir21 spec: mouse Kir2.1 channel activation off-target, confirmation, selectivity assay for KCNQ2 potentiator project, cell-based, HEK293, FluxOR thallium flux; shares compounds with KCNQ2 enhance; HEK293 Kir2.1, FluxOR thallium flux fluorescence; activity over 3SD threshold, % at 10 µM; 1,200 compounds, 2% hits; AID 2345, 2010;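 active = fluorescence ratio rise of at least 3 SD above the vehicle-control mean, seen in both replicates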
# KCNQ2 W236L pot: potentiators of retigabine-insensitive KCNQ2 W236L, mechanism study for KCNQ2 potentiator project, cell-based, rat KCNQ2 W236L, CHO, automated patch clamp. AID 2558, 2010. automated patch clamp current. 940 compounds, 10% hits. current increase over 3SD of negative controls (%), active compounds read high, % at 25 µM. shares compounds with KCNQ2 enhance;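 active = current increase at least 3 SD of the untreated controls above them in both duplicate recordings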
# Hits are given with their value; – = inactive; · = no result given. In the library only some 1.6% were active in any assay of this set; here they are far more common.
SMILES,KCNQ2 block,KCNQ2 enhance,Kir21 confirm,HEK293 Tl flux,others
Cc1ccc(NC(=O)CSC(C)c2nc3ccccc3c(=O)[nH]2)cc1 (stereo not given),–,·,·,·,
CC(C)(C)C(=O)/C=C/Nc1ccccc1O,–,9,–,71%,CHO-K1 ctr=–;KCNQ1 sel pot=78;KCNQ2 pot conf=59;Kir21 spec=–;KCNQ2 W236L pot=1.6%
O=c1c2cnn(-c3ccccc3)c2nc(-c2cccs2)n1-c1ccc(Cl)cc1,–,·,·,·,
CC(=O)c1ccc(NC(=S)NCC(c2ccco2)N2CCCC2)cc1 (stereo not given),–,·,·,·,
COc1ccc(Cl)cc1NC(=O)CN1CCN(Cc2ccccc2)CC1,–,·,·,·,
COc1ccc(C2(CNC(=O)c3ccccc3)CCCC2)cc1OC,–,·,·,·,
O=C(Nc1nccs1)c1ccc[nH]c1=O,–,–,·,·,
Cc1ccc(C(=O)Nc2c(-c3cccs3)nc3cc(C)ccn23)cc1,–,–,·,·,
O=C(Cn1nc([N+](=O)[O-])nc1Br)NC(c1ccccc1)c1ccccc1,–,–,·,·,
Nc1sc2c([n+]1CCCS(=O)(=O)[O-])CCCC2,–,–,·,·,
N/C(=N\OC(=O)CC1CCCCC1)c1ccc(Br)cc1,–,·,·,·,
CCN(CC)CCCN(C(=O)c1ccco1)c1nc(-c2ccc(C)cc2)cs1,–,·,·,·,
Cc1c(Cl)cccc1NC(=S)NC1CCN(C(C)C)CC1,–,–,·,·,
CCN(CC)CC(=O)N1c2ccccc2Sc2ccccc21,–,–,·,·,
CN(C)C(=O)c1cc(Cl)ccc1Sc1cc(Cl)ccc1Cl,–,·,·,·,
COc1ccc(/C(N)=N/OC(=O)CC2CCCCC2)cc1OC,–,–,·,·,
O=C(Nc1ccccc1C(=O)N1CCOCC1)c1ccc(Br)cc1,–,–,·,·,
CC(C)c1ccc2nc(NC(=O)C3CC3)sc2c1,–,5.6,–,68%,CHO-K1 ctr=21;KCNQ1 sel pot=–;KCNQ2 pot conf=28;Kir21 spec=–;KCNQ2 W236L pot=27%
CC(=O)/C=C/n1c(=S)oc2ccccc21,–,5.4,–,–,CHO-K1 ctr=–;KCNQ1 sel pot=–;KCNQ2 pot conf=–;Kir21 spec=–
Cc1cc(C)c(NC(=O)CC(C)(C)C)c(Cl)c1,–,24.6,–,–,CHO-K1 ctr=–;KCNQ1 sel pot=–;KCNQ2 pot conf=73.0;Kir21 spec=–;KCNQ2 W236L pot=–
Cc1cc(C(=O)NNC(=S)NC(C)c2ccccc2)c2ccccc2n1 (stereo not given),–,–,·,·,
Cc1ccc(S(=O)(=O)NCCC(=O)N2CCC(Cc3ccccc3)CC2)cc1,–,5.3,–,–,CHO-K1 ctr=13;KCNQ1 sel pot=–;KCNQ2 pot conf=–;Kir21 spec=–;KCNQ2 W236L pot=–
Cc1ccc(S(=O)(=O)NC(CC(=O)NCC2CCCO2)c2ccccc2)cc1 (stereo not given),–,·,·,·,
CCc1nc(N(CC)CC)c2oc3ccccc3c2n1,–,·,·,·,
COc1cc(C)c(C(=O)Oc2cc(C)c(C(=O)O)c(O)c2)c(O)c1,–,7,–,–,CHO-K1 ctr=45;KCNQ1 sel pot=–;KCNQ2 pot conf=14;Kir21 spec=–;KCNQ2 W236L pot=21%
SMILES,KCNQ2 block,KCNQ2 enhance,Kir21 confirm,HEK293 Tl flux,others
CC1CCN(C(=O)CCNS(=O)(=O)c2ccccc2)CC1,–,–,·,·,
COc1ccc(C)cc1NC(=O)CCNC(=O)c1ccco1,–,–,·,·,
COc1ccc(-c2csc(N=C(N)N)n2)cc1,–,–,·,·,
Cc1cc(C(F)(F)F)nc(SCC(=O)NC2CC3CCC2C3)n1 (stereo not given),–,6.01,·,·,CHO-K1 ctr=–;KCNQ1 sel pot=–;KCNQ2 pot conf=43.4;Kir21 spec=–;KCNQ2 W236L pot=–
COc1cc(CNC2CCCC2)cc(Cl)c1OCc1ccccc1Cl,–,·,31%,–,
CCCOc1ccc(CSC(=N)N)cc1C(=O)OC,–,–,·,·,
CC(CCCC(C)(C)O)NCc1cn[nH]c1-c1ccc2c(c1)OCO2 (stereo not given),–,–,·,·,
Cc1ccc(S(=O)(=O)Oc2ccccc2/C=N/N=C(N)N)cc1,–,·,46%,–,
O=C1CN(C(=S)NC(=O)c2ccc(-c3ccccc3)cc2)CCN1,–,·,·,·,
Cn1nc(-c2ccccc2)cc1NC(=O)c1cccs1,–,–,·,·,
CCn1nc(NC(=O)C(C)C)c2cc3cccc(C)c3nc21,–,–,·,·,
Cc1ccc2nsnc2c1S(=O)(=O)Nc1cccc2nsnc12,–,6.1,–,238%,
C=CCOc1c(Br)cc(/C=N/O)cc1OCC,–,·,·,·,
COc1ccc(NC(=S)NC(=O)c2csnn2)cc1,–,10.7,–,242.5%,CHO-K1 ctr=21.2;KCNQ1 sel pot=–;KCNQ2 pot conf=29.9;Kir21 spec=–;KCNQ2 W236L pot=–
Cc1cc(C)c(NC(=O)C2C3/C=C\CCCCC32)c(C)c1 (stereo not given),–,12,–,–,CHO-K1 ctr=–;KCNQ1 sel pot=–;KCNQ2 pot conf=56;Kir21 spec=–;KCNQ2 W236L pot=–
Cc1ccc(CCN2CC(C(=O)NCCCN3CCC(C)CC3)CC2=O)cc1 (stereo not given),–,·,·,·,
Cc1cc(C(=O)C[N+]2(C)CCOCC2)c(C)n1-c1ccc(Br)cc1,–,–,·,·,
O=S(=O)(NCc1ccc2c(c1)OCO2)c1cccc2cccnc12,–,13,·,·,CHO-K1 ctr=5.4;KCNQ1 sel pot=–;KCNQ2 pot conf=–;Kir21 spec=–
Cc1cc(C)c(NC(=O)CC(=O)c2ccccc2)c(Cl)c1,–,–,·,·,
COc1cccc2cc(C(=O)C3=C(O)C(=O)N(c4cc(C)on4)C3c3cccs3)oc12 (stereo not given),–,·,·,·,
CC(C)c1nc2sc3c(=O)[nH]c(=S)[nH]c3c2c2c1CCCC2,–,9,–,132%,CHO-K1 ctr=–;KCNQ1 sel pot=–;KCNQ2 pot conf=–;Kir21 spec=–
CN(C)c1cc(Nc2ccc(O)cc2)c([N+](=O)[O-])c2nonc12,–,·,·,·,
CC(=O)N1CCN(C2=Nc3cccc4cccc2c34)CC1,–,·,·,·,
